Measurements from PubChem BioAssay AID1159580 (chemical genetic matrix, 2015).
In all, about 5,500 compounds went through this assay and about 2,000 (36%) were called active. Roughly 18% stayed inconclusive and do not appear here. Rule as the data show it: active = normalized growth mostly below about 0.91 (no sharp cut-off); inconclusive = no clear call, values can overlap the other calls; inactive = mostly above about 0.92. The list shows a part of the results.

Test: chemical genetic growth profiling, strain panel (AID 1159580);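 also: tested at 20 µM; growth read once vehicle control cultures reached saturation at 30 °C; 1 = growth at the plate median or of vehicle wells; lower values mean less growth of the strain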
Settings: S. cerevisiae deletion strains, growth OD
[1] = locus YAL013W, strain DEP1, active compounds read low
[2] = locus YCL061C, strain MRC1, active compounds read low
[3] = locus YDR150W, strain NUM1, active compounds read low
[4] = locus YHR030C, strain SLT2, active compounds read low
[5] = locus YJL187C, strain SWE1, active compounds read low
[6] = locus YJR075W, strain HOC1, active compounds read low
[7] = locus YMR307W, strain GAS1, active compounds read low
[8] = locus YNL128W, strain TEP1, active compounds read low
[9] = locus YNL322C, strain KRE1, active compounds read low
[10] = locus YPL055C, strain LGE1, active compounds read low
[11] = locus YPL241C, strain CIN2, active compounds read low

Measured: normalized growth

Cc1ccc(C(=O)Nc2ccc(S(=O)(=O)O)c3cc(S(=O)(=O)O)cc(S(=O)(=O)O)c23)cc1NC(=O)c1cccc(NC(=O)Nc2cccc(C(=O)Nc3cc(C(=O)Nc4ccc(S(=O)(=O)O)c5cc(S(=O)(=O)O)cc(S(=O)(=O)O)c45)ccc3C)c2)c1
inactive: [1] 1.03 | locus YAL021C, strain ccr4, active compounds read low 1.03 | locus YAL026C, strain drs2, active compounds read low 1 | locus YAL030W, strain snc1, active compounds read low 1.01 | locus YAL040C, strain CLN3, active compounds read low 0.968 | locus YBL061C, strain skt5, active compounds read low 1.01 | locus YBR009C, strain hhf1, active compounds read low 0.98 | locus YBR023C, strain chs3, active compounds read low 1.04 | locus YBR171W, strain sec66, active compounds read low 1.03 | locus YBR231C, strain swc5, active compounds read low 1.02 | locus YBR279W, strain paf1, active compounds read low 1.02 | locus YCL011C, strain gbp2, active compounds read low 1.02 | locus YCL016C, strain dcc1, active compounds read low 1.03 | locus YCL061C, strain MRC1 (second series), active compounds read low 1 | [2] 1.03 | locus YCL069W, strain vba3, active compounds read low 1.01 | locus YCR088W, strain abp1, active compounds read low 1.01 | locus YDL005C, strain med2, active compounds read low 1.02 | locus YDL040C, strain nat1, active compounds read low 1.01 | locus YDR001C, strain nth1, active compounds read low 1.01 | locus YDR069C, strain doa4, active compounds read low 1.02 | locus YDR137W, strain rgp1, active compounds read low 1.05 | [3] 0.998 | locus YDR159W, strain sac3, active compounds read low 1 | locus YDR195W, strain ref2 1.02 | locus YDR297W, strain sur2, active compounds read low 1.01 | locus YDR334W, strain swr1, active compounds read low 1.03 | locus YDR335W, strain msn5, active compounds read low 1.02 | locus YDR363W, strain ESC2, active compounds read low 1.01 | locus YDR392W, strain spt3, active compounds read low 0.975 | locus YEL003W, strain gim4, active compounds read low 1.01 | locus YEL037C, strain rad23, active compounds read low 1.01 | locus YEL061C, strain CIN8 (second series), active compounds read low 1.01 | locus YER002W, strain NOP16, active compounds read low 1.03 | locus YER015W, strain faa2, active compounds read low 0.999 | locus YER016W, strain bim1, active compounds read low 1.01 | locus YER111C, strain swi4, active compounds read low 1.03 | locus YER155C, strain BEM2 (second series), active compounds read low 1.03 | locus YFR010W, strain ubp6, active compounds read low 1.01 | locus YGL167C, strain pmr1, active compounds read low 1.01 | locus YGL173C, strain kem1, active compounds read low 1.02 | locus YGL227W, strain vid30, active compounds read low 1.03 | locus YGL240W, strain doc1, active compounds read low 1.04 | locus YGL253W, strain hxk2, active compounds read low 1.03 | locus YGR229C, strain SMI1, active compounds read low 1.04 | locus YHR013C, strain ard1, active compounds read low 1.05 | locus YHR027C, strain rpn1, active compounds read low 1.03 | [4] 1.11 | locus YHR079C, strain IRE1, active compounds read low 1.1 | locus YHR142W, strain chs7, active compounds read low 1.04 | locus YJL092W, strain hpr5, active compounds read low 1.02 | locus YJL095W, strain BCK1 (second series), active compounds read low 1.01 | locus YJL095W, strain BCK1, active compounds read low 1.09 | locus YJL115W, strain asf1, active compounds read low 1.03 | locus YJL129C, strain trk1, active compounds read low 1.07 | locus YJL154C, strain vps35, active compounds read low 1.03 | locus YJL164C, strain tpk1, active compounds read low 1 | locus YJL166W, strain qcr8, active compounds read low 1.03 | [5] 1.02 | locus YJR066W, strain TOR1, active compounds read low 0.998 | [6] 1.01 | locus YKL160W, strain elf1, active compounds read low 1.05 | locus YKR026C, strain gcn3, active compounds read low 1.02 | locus YKR091W, strain srl3, active compounds read low 1.01 | locus YLL001W, strain dnm1, active compounds read low 1.07 | locus YLL026W, active compounds read low 1.01 | locus YLL041C, strain sdh2, active compounds read low 1.02 | locus YLR027C, strain aat2, active compounds read low 1.02 | locus YLR113W, strain HOG1, active compounds read low 1.12 | locus YLR221C, strain rsa3, active compounds read low 1.03 | locus YLR258W, strain gsy2, active compounds read low 1 | locus YLR262C, strain YPT6 (second series), active compounds read low 1.04 | locus YLR320W, strain mms22, active compounds read low 1.07 | locus YLR342W, strain FKS1, active compounds read low 1.02 | locus YLR357W, strain rsc2, active compounds read low 1.03 | locus YLR370C, strain arc18, active compounds read low 1.03 | locus YLR384C, strain iki3, active compounds read low 1.01 | locus YML120C, strain ndi1, active compounds read low 1.04 | locus YMR058W, strain fet3, active compounds read low 1.03 | locus YMR125W, strain sto1, active compounds read low 1.06 | locus YMR129W, active compounds read low 1.01 | locus YMR205C, strain PFK2, active compounds read low 1.06 | locus YMR231W, strain pep5, active compounds read low 1.01 | [7] 0.993 | locus YNL071W, strain lat1, active compounds read low 1.02 | [8] 1.01 | locus YNL175C, strain NOP13, active compounds read low 1.02 | locus YNL183C, strain NPR1, active compounds read low 1 | locus YNL197C, strain WHI3, active compounds read low 1 | locus YNL209W, strain ssb2, active compounds read low 1.02 | locus YNL224C, strain SQS1, active compounds read low 1.02 | locus YNL248C, strain rpa49, active compounds read low 1.06 | locus YNL322C, strain KRE1 (second series), active compounds read low 1.03 | [9] 1.04 | locus YNR049C, strain mso1, active compounds read low 1.01 | locus YOR001W, strain rrp6, active compounds read low 0.967 | locus YOR070C, strain gyp1, active compounds read low 1.02 | locus YOR080W, strain dia2, active compounds read low 1.01 | locus YOR083W, strain WHI5 (second series), active compounds read low 0.997 | locus YOR083W, strain WHI5, active compounds read low 1.04 | locus YOR106W, strain vam3, active compounds read low 1.05 | locus YOR231W, strain MKK1, active compounds read low 1.11 | locus YOR265W, strain rbl2, active compounds read low 1.01 | locus YOR270C, strain vph1, active compounds read low 1.11 | locus YOR290C, strain snf2, active compounds read low 1.06 | locus YPL051W, strain arl3, active compounds read low 1.05 | [10] 1.02 | locus YPL078C, strain atp4, active compounds read low 1.06 | locus YPL106C, strain sse1, active compounds read low 1.01 | locus YPL240C, strain hsp82, active compounds read low 1.01 | [11] 1 | locus YPL256C, strain CLN2, active compounds read low 1.14

CSc1c(-c2ccccc2)c(N)nn1S(=O)(=O)c1ccccc1
inactive: [1] 0.99 | locus YBR229C, strain ROT2, active compounds read low 0.982 | [2] 0.993 | locus YDL101C, strain DUN1, active compounds read low 0.978 | locus YDL134C, strain PPH21, active compounds read low 0.998 | [3] 0.979 | locus YEL061C, strain CIN8, active compounds read low 0.967 | locus YGR078C, strain PAC10, active compounds read low 0.98 | [4] 0.913 | locus YHR087W, strain rtc3, active compounds read low 0.973 | locus YJR043C, strain POL32, active compounds read low 1.01 | [6] 0.971 | locus YLR039C, strain RIC1, active compounds read low 0.836 | locus YLR058C, strain SHM2 (second series), active compounds read low 0.996 | locus YLR085C, strain ARP6, active compounds read low 0.849 | locus YLR262C, strain YPT6, active compounds read low 0.901 | locus YML094W, strain GIM5, active compounds read low 0.944 | locus YMR219W, strain ESC1, active compounds read low 1 | locus YMR263W, strain SAP30, active compounds read low 0.983 | [7] 0.815 | [8] 0.97 | locus YNL153C, strain GIM3, active compounds read low 1 | locus YNL298W, strain CLA4 (second series), active compounds read low 0.907 | [9] 0.987 | locus YNR030W, strain Alg12, active compounds read low 0.951 | [10] 0.994 | [11] 0.943 | locus YPR135W, strain CTF4, active compounds read low 0.945
active: [5] 0.0597
